# Reference: PubChem BioAssay (EPA / NIEHS)
# Activity calls are given as the source filed them. Rule for the calls: active = hit-call score of the fitted dose curve at least 0.9, where 1 is the maximum; inactive = score below 0.9.
# Experiments:
# [1] = biological target: Bile acid receptor (Homo sapiens) (UniProt Q96RI1); assay: ATG_IR1_CIS: Attagene CIS-FACTORIAL HepG2 Assay for human Nuclear Receptor Subfamily 1 Group H Member 4 (NR1H4), IR1 submotif (AID 2282946); details: IR1 reporter transcription, actives raise or lower the signal
# Sequence of Bile acid receptor (Homo sapiens) (Q96RI1 whole entry, looked up): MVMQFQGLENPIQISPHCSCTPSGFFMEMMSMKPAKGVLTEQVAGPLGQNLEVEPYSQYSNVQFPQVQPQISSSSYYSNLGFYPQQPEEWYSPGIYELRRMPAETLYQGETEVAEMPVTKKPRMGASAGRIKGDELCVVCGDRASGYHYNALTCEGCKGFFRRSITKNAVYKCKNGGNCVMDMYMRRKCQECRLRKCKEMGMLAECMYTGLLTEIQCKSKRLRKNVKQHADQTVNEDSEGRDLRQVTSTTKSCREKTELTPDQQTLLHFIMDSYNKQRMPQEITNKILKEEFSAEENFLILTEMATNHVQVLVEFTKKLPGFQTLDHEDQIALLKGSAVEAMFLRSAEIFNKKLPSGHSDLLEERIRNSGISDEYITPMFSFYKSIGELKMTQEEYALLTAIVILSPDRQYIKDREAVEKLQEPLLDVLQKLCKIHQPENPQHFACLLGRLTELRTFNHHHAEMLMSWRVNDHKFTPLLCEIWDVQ
# Procedure, shortened: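 Transient MRTU transfection, HepG2; 24 h dosing; RNA → RT-PCR → 6-FAM primer extension → HpaI digest → capillary electrophoresis fluorescence. Gain/loss of signal fitted relative to DMSO.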
# [2] = ATG_ISRE_CIS: Attagene CIS-FACTORIAL HepG2 Assay for human Interferon Regulatory Factor 1 (IRF1) binding to an Interferon-Stimulated Response Element (ISRE) (AID 2282948); details: HepG2 ISRE cis-reporter (Attagene), mRNA transcription readout; actives raise or lower the signal
# Procedure, shortened: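 HepG2 cells transiently transfected with multiplexed cis-promoter reporter units; after 24 h compound exposure, reporter mRNA quantified by RT-PCR, FAM labelling, HpaI digestion and capillary electrophoresis. Bidirectional fit versus DMSO baseline.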
# [3] = ATG_M_32_CIS: Attagene CIS-FACTORIAL HepG2 Assay for M32 Transcription Factor (Internal Marker) (AID 2282949); details: HepG2 Attagene cis-factorial M32 reporter, mRNA; actives raise or lower the signal;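 note: background control marker of the multiplexed CIS panel rather than a real target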
# Procedure, shortened: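 Following 24 h chemical exposure of HepG2 cells transiently expressing cis-promoter reporter constructs, reporter transcript levels were determined by RT-PCR with fluorescent labelling and capillary electrophoresis, then fitted bidirectionally against DMSO.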
# [4] = ATG_M_06_CIS: Attagene CIS-FACTORIAL HepG2 Assay for M06 Transcription Factor (Internal Marker) (AID 2282950); details: HepG2 Attagene CIS-FACTORIAL M06 internal marker reporter; actives raise or lower the signal
# Procedure, shortened: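 Measured 24 h post-dosing in transiently transfected HepG2 cells, this internal-marker endpoint reports reporter mRNA via RT-PCR with fluorescent primer extension and capillary electrophoresis. DMSO served as negative control and baseline for bidirectional fitting.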
# [5] = biological target: Hypoxia-inducible factor 1-alpha (Homo sapiens) (UniProt Q16665); assay: ATG_HIF1a_CIS: Attagene CIS-FACTORIAL HepG2 Assay for human Hypoxia Inducible Factor 1 (HIF1A) (AID 2282951); details: HepG2 Attagene cis-factorial HIF1a reporter transcription; actives raise or lower the signal
# Sequence of Hypoxia-inducible factor 1-alpha (Homo sapiens) (Q16665 whole entry, looked up): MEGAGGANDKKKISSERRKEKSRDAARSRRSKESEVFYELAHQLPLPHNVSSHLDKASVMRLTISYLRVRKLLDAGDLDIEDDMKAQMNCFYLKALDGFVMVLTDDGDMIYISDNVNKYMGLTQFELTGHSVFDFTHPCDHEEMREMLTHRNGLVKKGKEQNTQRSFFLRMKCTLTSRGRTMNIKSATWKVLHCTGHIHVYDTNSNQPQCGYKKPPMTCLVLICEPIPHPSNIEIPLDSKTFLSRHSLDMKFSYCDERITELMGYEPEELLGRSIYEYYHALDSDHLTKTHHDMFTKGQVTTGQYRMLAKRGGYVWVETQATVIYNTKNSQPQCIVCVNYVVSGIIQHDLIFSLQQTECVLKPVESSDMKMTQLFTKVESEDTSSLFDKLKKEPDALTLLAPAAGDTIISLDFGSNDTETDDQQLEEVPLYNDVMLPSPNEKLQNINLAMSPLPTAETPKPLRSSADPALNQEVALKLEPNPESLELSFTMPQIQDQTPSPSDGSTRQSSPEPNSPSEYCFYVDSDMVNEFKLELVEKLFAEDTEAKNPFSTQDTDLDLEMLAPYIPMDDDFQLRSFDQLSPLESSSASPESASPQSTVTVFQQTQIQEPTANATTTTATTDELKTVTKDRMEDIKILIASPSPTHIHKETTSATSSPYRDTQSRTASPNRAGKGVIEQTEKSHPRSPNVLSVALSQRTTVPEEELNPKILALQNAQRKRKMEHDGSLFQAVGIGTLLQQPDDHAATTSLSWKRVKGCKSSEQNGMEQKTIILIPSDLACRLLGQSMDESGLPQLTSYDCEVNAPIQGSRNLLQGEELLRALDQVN
# Procedure, shortened: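 Fluorescence intensity of capillary-separated, 6-FAM-labelled reporter amplicons gives mRNA induction in HepG2 cells carrying transfected cis-promoter reporter units; cells exposed 24 h, responses fitted up or down from DMSO.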
# [6] = biological target: Hepatocyte nuclear factor 6 (Homo sapiens) (UniProt Q9UBC0); assay: ATG_HNF6_CIS: Attagene CIS-FACTORIAL HepG2 Assay for human Hepatocyte Nuclear Factor 6 (HNF6) (AID 2282952); details: HepG2 Attagene cis-factorial HNF6 reporter transcription; actives raise or lower the signal
# Sequence of Hepatocyte nuclear factor 6 (Homo sapiens) (Q9UBC0 whole entry, looked up, the tested form may be a part): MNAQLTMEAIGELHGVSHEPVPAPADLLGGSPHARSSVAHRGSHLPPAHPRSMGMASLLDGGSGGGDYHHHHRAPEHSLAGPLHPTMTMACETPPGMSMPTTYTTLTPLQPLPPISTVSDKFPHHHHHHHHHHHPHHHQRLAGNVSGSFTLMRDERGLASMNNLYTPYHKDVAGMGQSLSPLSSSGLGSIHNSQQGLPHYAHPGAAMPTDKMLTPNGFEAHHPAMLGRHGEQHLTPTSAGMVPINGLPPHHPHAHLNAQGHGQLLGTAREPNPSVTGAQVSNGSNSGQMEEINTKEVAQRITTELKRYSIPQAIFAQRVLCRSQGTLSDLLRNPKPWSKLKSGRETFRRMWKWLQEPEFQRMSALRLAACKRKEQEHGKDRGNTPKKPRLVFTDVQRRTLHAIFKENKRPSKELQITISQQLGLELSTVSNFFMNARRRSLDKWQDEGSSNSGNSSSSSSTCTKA
# Procedure, shortened: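 Reporter mRNA induction or loss in HepG2 after 24 h exposure; transient cis-MRTU transfection; fragments quantified by capillary electrophoresis; bidirectional analysis, DMSO as negative control.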
# [7] = biological target: Heat shock factor protein 1 (Homo sapiens) (UniProt Q00613); assay: ATG_HSE_CIS: Attagene CIS-FACTORIAL HepG2 Assay for human Heat Shock Transcription Factor 1 (HSE) (AID 2282953); details: HepG2 HSE cis-reporter, Attagene RNA transcription; actives raise or lower the signal
# Sequence of Heat shock factor protein 1 (Homo sapiens) (Q00613 whole entry, looked up): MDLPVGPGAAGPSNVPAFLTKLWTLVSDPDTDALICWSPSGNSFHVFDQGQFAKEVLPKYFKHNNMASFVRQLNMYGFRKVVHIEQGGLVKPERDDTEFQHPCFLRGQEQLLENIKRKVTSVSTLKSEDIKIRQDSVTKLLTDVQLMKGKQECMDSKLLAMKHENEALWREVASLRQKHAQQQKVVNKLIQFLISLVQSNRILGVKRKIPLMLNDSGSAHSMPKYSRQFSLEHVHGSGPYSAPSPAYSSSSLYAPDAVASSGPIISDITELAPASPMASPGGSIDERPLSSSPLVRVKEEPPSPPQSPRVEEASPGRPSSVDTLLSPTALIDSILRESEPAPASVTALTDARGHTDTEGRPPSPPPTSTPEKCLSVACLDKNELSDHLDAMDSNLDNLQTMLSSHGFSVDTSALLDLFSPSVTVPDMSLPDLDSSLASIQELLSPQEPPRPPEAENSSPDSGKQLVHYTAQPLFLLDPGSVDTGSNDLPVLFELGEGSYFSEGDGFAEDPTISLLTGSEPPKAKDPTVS
# Procedure, shortened: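 Reporter mRNA induction in HepG2 is measured 24 h after dosing, using transiently transfected multiplexed cis-regulated reporter units. Signal comes from capillary electrophoresis of labelled RT-PCR products, with DMSO as negative control.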
# [8] = ATG_MRE_CIS: Attagene CIS-FACTORIAL HepG2 Assay for human Metal Responsive Element (MRE) (AID 2282954); details: HepG2 MRE cis-reporter transcription, Attagene multiplex; actives raise or lower the signal
# Procedure, shortened: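 HepG2 cells transiently transfected with multiple cis-element reporter units measure endogenous MTF1-driven transcription. After 24 h compound exposure, reporter mRNA is quantified by RT-PCR with 6-FAM labelling, HpaI digestion and capillary electrophoresis; bidirectional fits versus DMSO.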
# [9] = ATG_PBREM_CIS: Attagene CIS-FACTORIAL HepG2 Assay for human Phenobarbital-responsive Enhancer Module (PBREM) (AID 2282955); details: HepG2 PBREM cis-reporter, Attagene multiplexed transcription; actives raise or lower the signal
# Procedure, shortened: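 Cells were transfected with cis-element reporter units and treated for 24 h, after which RNA was extracted and reporter transcripts measured by RT-PCR and capillary electrophoresis.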
# [10] = ATG_GRE_CIS: Attagene CIS-FACTORIAL HepG2 Assay for human Glucocorticoid Response Elements (GRE) (AID 2282947); details: HepG2 GRE cis-reporter, Attagene multiplex mRNA; actives raise or lower the signal
# Procedure, shortened: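 HepG2 cells transiently transfected with multiple cis-promoter reporter units measure endogenous TF activity; 24 h compound exposure. Reporter mRNA quantified by RT-PCR, FAM labelling, HpaI digestion and capillary electrophoresis; bidirectional fit vs DMSO baseline.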
Compound,outcome [1],outcome [2],outcome [3],outcome [4],outcome [5],outcome [6],outcome [7],outcome [8],outcome [9],AC50 [8],AC50 [9],outcome [10],AC50 [5],AC50 [2],AC50 [1],AC50 [7]
IC(I)I,inactive,inactive,inactive,inactive,inactive,inactive,inactive,inactive,,,,,,,,
CCCCCCOC(=O)CCC,inactive,inactive,inactive,inactive,inactive,inactive,inactive,,inactive,,,,,,,
O=C1NC2NC(=O)NC2N1 (centres undefined),inactive,inactive,inactive,inactive,inactive,inactive,inactive,inactive,,,,,,,,
NCC1CCCC(CN)C1 (centres undefined),inactive,inactive,inactive,inactive,inactive,inactive,inactive,,inactive,,,,,,,
CCOC(=O)CCc1ccccc1,inactive,inactive,inactive,inactive,inactive,inactive,inactive,inactive,,,,,,,,
Cc1cc(CCC(=O)OCCOCCOCCOC(=O)CCc2cc(C)c(O)c(C(C)(C)C)c2)cc(C(C)(C)C)c1O,inactive,inactive,inactive,inactive,inactive,inactive,inactive,,,26.6 µM (active),17.7 µM (active),,,,,
O=C(Nc1ccc2c(c1)Cc1ccccc1-2)C(F)(F)F,inactive,inactive,,,,inactive,inactive,,inactive,,,inactive,22.6 µM (active),,,
OCc1cccc(Oc2ccccc2)c1,inactive,inactive,inactive,inactive,inactive,inactive,inactive,inactive,inactive,,,,,,,
CCOC(=O)COC(=O)c1cc(Oc2ccc(C(F)(F)F)cc2Cl)ccc1[N+](=O)[O-],inactive,inactive,inactive,inactive,inactive,inactive,inactive,inactive,inactive,,,,,,,
CCOC(=O)CC(C)O (centres undefined),inactive,inactive,inactive,inactive,inactive,inactive,inactive,inactive,inactive,,,,,,,
CCCCCCC(=O)c1ccccc1,inactive,inactive,inactive,inactive,inactive,inactive,inactive,inactive,inactive,,,,,,,
CCCC[O][Al]([O]CCCC)[O]CCCC,inactive,inactive,inactive,inactive,inactive,inactive,inactive,inactive,inactive,,,,,,,
O=C(CS)OCCOC(=O)CS,inactive,,inactive,inactive,inactive,inactive,inactive,inactive,inactive,,,,,57.8 µM (active),,
CCOC(=O)C(C#N)=C(c1ccccc1)c1ccccc1,,inactive,inactive,inactive,,inactive,,,,86.9 µM (active),2.07 µM (active),,19.8 µM (active),,100 µM (active),149 µM (active)
C=CC(=O)OCCCC,inactive,inactive,inactive,inactive,inactive,inactive,inactive,inactive,inactive,,,,,,,
C#CC(C)N(C)C(=O)Nc1ccc(Cl)cc1 (centres undefined),inactive,inactive,inactive,inactive,inactive,inactive,inactive,inactive,inactive,,,,,,,
CCOc1ccc(NC(=O)CC(C)O)cc1 (centres undefined),inactive,inactive,inactive,inactive,inactive,inactive,inactive,inactive,,,,,,,,
CCCCC(CC)(CO)CO,inactive,inactive,inactive,inactive,inactive,inactive,inactive,inactive,inactive,,,,,,,
COc1ccc(CCC(C)=O)cc1,inactive,inactive,inactive,inactive,inactive,inactive,inactive,inactive,,,,,,,,
COc1cc(CCC(C)=O)ccc1O,inactive,inactive,inactive,inactive,inactive,inactive,inactive,,inactive,,,,,,,
C[C@H](CCC(=O)NCC(=O)O)[C@H]1CC[C@H]2[C@@H]3[C@H](O)C[C@@H]4C[C@H](O)CC[C@]4(C)[C@H]3C[C@H](O)[C@]12C,inactive,inactive,,inactive,,inactive,inactive,inactive,,,,inactive,,,,
C[Si]1(C)O[Si](C)(C)O[Si](C)(C)O1,inactive,inactive,inactive,inactive,inactive,inactive,inactive,inactive,inactive,,,,,,,
Cc1c(C2(c3cc(Br)c(O)c(Br)c3C)OS(=O)(=O)c3ccccc32)cc(Br)c(O)c1Br,inactive,inactive,inactive,inactive,inactive,inactive,inactive,inactive,inactive,,,,,,,
COc1ccc(COC(C)=O)cc1,inactive,inactive,inactive,inactive,inactive,inactive,inactive,inactive,inactive,,,,,,,
CCCCCCCCCCCC(=O)OC[C@@H](O)[C@H]1OC[C@H](O)[C@H]1O,inactive,inactive,,,inactive,inactive,inactive,inactive,inactive,,,inactive,,,,
Cc1cccc(Nc2ccccc2)c1,,inactive,inactive,inactive,inactive,inactive,,,inactive,135 µM (active),,,,,42.5 µM (active),162 µM (active)
O=C(O)CCCCCCCCC(=O)O,inactive,inactive,inactive,inactive,inactive,inactive,inactive,inactive,inactive,,,,,,,
CC(=O)c1ccccn1,inactive,inactive,inactive,inactive,inactive,inactive,inactive,inactive,inactive,,,,,,,
